Assay [1] is described as follows: Quantitative High-Throughput drug screen in 47 multiple myeloma cell lines against the NCATS MIPE library collection: FR4_PLB cell viability assay (AID 1918924; further: nearly all actives have a fitted effect of over 35% in size). In outline: (§1)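 Relative luminescence from CellTiter-Glo served as the viability signal, referenced to DMSO-treated (100%) and cell-free medium (0%) controls. Treatment lasted 48 hours at 37C with 500 cells per well.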

Assay [2] can be described thus: Quantitative High-Throughput drug screen in 47 multiple myeloma cell lines against the NCATS MIPE library collection: Delta47_JCRB cell viability assay (AID 1918925; further: nearly all actives have a fitted effect of over 45% in size). In outline:
(§2)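 Luminescent ATP measurement with CellTiter-Glo gives viability, scaled between DMSO-only wells (100%) and media-only wells (0%). Cells, 500 per well, faced library compounds for 48 hours at 37C.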

Assay [3] in a line: Quantitative High-Throughput drug screen in 47 multiple myeloma cell lines against the NCATS MIPE library collection: AMO1_DSMZ cell viability assay (AID 1918927; further: nearly all actives have a fitted effect of over 30% in size). In outline:
as §2

Assay [4] in a line: Quantitative High-Throughput drug screen in 47 multiple myeloma cell lines against the NCATS MIPE library collection: ARD_JJKsccE7 cell viability assay (AID 1918929). In outline:
as §2

Assay [5] can be described thus: Quantitative High-Throughput drug screen in 47 multiple myeloma cell lines against the NCATS MIPE library collection: Karpas620_DSMZ cell viability assay (AID 1918959). Further: nearly all actives have a fitted effect of over 30% in size. The gist of the method: as §1
Assay [6] can be described thus: Quantitative High-Throughput drug screen in 47 multiple myeloma cell lines against the NCATS MIPE library collection: JIM3_ECACC cell viability assay (AID 1918963; further: nearly all actives have a fitted effect of over 35% in size). The gist of the method: as §1
A short description of assay [7]: Quantitative High-Throughput drug screen in 47 multiple myeloma cell lines against the NCATS MIPE library collection: INA6_PLB cell viability assay (AID 1918965; further: nearly all actives have a fitted effect of over 55% in size). The gist of the method: as §1
Assay [8] in a line: Quantitative High-Throughput drug screen in 47 multiple myeloma cell lines against the NCATS MIPE library collection: KMS27_JCRB cell viability assay (AID 1918970). Further: nearly all actives have a fitted effect of over 30% in size. In outline: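 KMS27_JCRB myeloma cells, 500 per well, exposed 48 h at 37 C, 5% CO2 to MIPE 4.0 compounds. Viability from ATP by CellTiter-Glo luminescence, normalized to DMSO (100%) and medium-only (0%) wells.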
Assay [9] can be described thus: Quantitative High-Throughput drug screen in 47 multiple myeloma cell lines against the NCATS MIPE library collection: EJM_DSMZ cell viability assay (AID 1918926; further: nearly all actives have a fitted effect of over 30% in size). In outline: as §2
Assay [10] is described as follows: Quantitative High-Throughput drug screen in 47 multiple myeloma cell lines against the NCATS MIPE library collection: KMM1_JCRB cell viability assay (AID 1918960). Further: nearly all actives have a fitted effect of over 30% in size. In outline: (§3)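 Cell viability inhibition in this qHTS is measured via ATP content (CellTiter-Glo) after 48 h drug exposure at 37 °C. Wells hold 500 cells; DMSO-treated wells define 100% and medium-only wells 0%.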

A short description of assay [11]: Quantitative High-Throughput drug screen in 47 multiple myeloma cell lines against the NCATS MIPE library collection: JIM1_ECACC cell viability assay (AID 1918964). The gist of the method:
as §2

Assay [12] can be described thus: Quantitative High-Throughput drug screen in 47 multiple myeloma cell lines against the NCATS MIPE library collection: H1112_PLB cell viability assay (AID 1918967; further: nearly all actives have a fitted effect of over 30% in size). In outline:
as §2

A short description of assay [13]: Quantitative High-Throughput drug screen in 47 multiple myeloma cell lines against the NCATS MIPE library collection: KHM11_PLB cell viability assay (AID 1918962). Further: nearly all actives have a fitted effect of over 35% in size. In outline: as §1
The nature of assay [14]: Quantitative High-Throughput drug screen in 47 multiple myeloma cell lines against the NCATS MIPE library collection: Karpas25_ECACC cell viability assay (AID 1918968; further: nearly all actives have a fitted effect of over 35% in size). In outline: as §2
Assay [15] is described as follows: Quantitative High-Throughput drug screen in 47 multiple myeloma cell lines against the NCATS MIPE library collection: KMS12BM_JCRB cell viability assay (AID 1918971). Further: nearly all actives have a fitted effect of over 35% in size. The gist of the method:
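We plated 500 myeloma cells per well, pinned in MIPE 4.0 compounds, and incubated for 48 hours at 37C. ATP was then quantified with CellTiter-Glo, with DMSO and media-only wells defining 100% and 0%.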

Assay [16] can be described thus: Quantitative High-Throughput drug screen in 47 multiple myeloma cell lines against the NCATS MIPE library collection: ARP1_JJKsccF8 cell viability assay (AID 1918928; further: nearly all actives have a fitted effect of over 40% in size). The gist of the method: as §3
Assay [17] is described as follows: Quantitative High-Throughput drug screen in 47 multiple myeloma cell lines against the NCATS MIPE library collection: Karpas417_ECACC cell viability assay (AID 1918961). As to conditions: Karpas417 myeloma viability, CellTiter-Glo ATP luminescence, 48 h; viability (% of DMSO): at 45.8 µM (top of the series). In outline:
as §1

Inconclusive results are not listed. Calls of active or inactive are those of the source. The call rests on the fitted dose curve; in most records, active means well fitted curve in the direction sought with a large enough effect; inconclusive means small, poorly fitted or top-dose-only effect, or another doubt; inactive means no such curve, though single readings can be large; an effect the other way counts as inactive or inconclusive.
Potency means the concentration at half of the fitted maximal effect.

`c1cc2c(cc1[C@H]1OC[C@H]3[C@H]1CO[C@H]3c1ccc3c(c1)OCO3)OCO2`: the Potency result in assay [1], in assay [2], in assay [3], in [4], in [5] and in assay [6] was “inactive” each time. The Potency result in assay [7] and in assay [8] was “inactive” each time.
For the molecule `CN(C)NC(=O)CCC(=O)O`, the Potency entry in assay [1], in [9], in assay [3], in [4], in assay [5] and in assay [10] was “inactive” each time. Moreover, the Potency entry in [6], in assay [11], in [12] and in assay [8] was “inactive” throughout.
Regarding `O=c1cccc2n1CC1CNC[C@H]2C1`, the Potency entry in assay [1], in assay [9], in assay [13], in assay [6] and in assay [15] was “inactive” each time. Further, the Potency in [3] is 13.2 µM (active); in [5], 13.2 µM (active); in assay [10] it was 11.8 µM (active); in assay [7], 14.8 µM (active); in assay [14] it was 23.5 µM (active).
Turning to `CC[C@H]1C=CC=CC[C@@H](C)[C@H](O)[C@@](C)(O)C(=O)[C@@H](C)[C@H](O)[C@@H](C)C(=O)[C@@H](C)[C@H](O)[C@@H](C)C=CC(=O)O[C@@H]2[C@@H](C)[C@H](CC1)O[C@]1(CC[C@H](C)[C@H](C[C@@H](C)O)O1)[C@H]2C`, the Potency was 0.001 µM (active) in assay [2]; 0.0059 µM (active) in assay [3]; 0.0021 µM (active) in assay [16]; 0.001 µM (active) in assay [4]; 0.001 µM (active) in assay [5]; 0.001 µM (active) in assay [11]. The figures for the Potency in assay [7] and in [12] were 0.0132 µM (active) and 0.0053 µM (active), respectively.
For `CN(C)[C@@H]1C(=O)C(C(N)=O)=C(O)[C@@]2(O)C(=O)C3=C(O)c4c(O)cccc4[C@@](C)(O)[C@H]3[C@H](O)[C@@H]12`, the Potency entry in assay [1], in assay [9], in assay [4], in [10], in [17] and in assay [7] was “inactive” in each case. For the same molecule, the Potency entry in assay [12] and in assay [8] was “inactive” each time. Moreover, the Potency in assay [13] is 7.43 µM (active).
`C=C[C@@H]1CN2CCC1C[C@@H]2[C@@H](O)c1ccnc2ccccc12` (stereo partly drawn): the Potency in assay [2] is 23.5 µM (active); in assay [9], 9.35 µM (active); in [3], 5.9 µM (active); in assay [5], 5.26 µM (active); in [7], 23.5 µM (active); in [8] it was 5.26 µM (active).
Regarding `C=C1C[C@H]2[C@H]3CCC(=O)[C@@]3(C)CC[C@@H]2[C@@]2(C)C=CC(=O)C=C12`, the Potency in assay [3] was 18.7 µM (active); in [5], 23.5 µM (active); in assay [7] it was 20.9 µM (active); in assay [14] it was 16.6 µM (active); in assay [8], 18.7 µM (active).
`Clc1ccccc1C(c1ccccc1)(c1ccccc1)n1cccn1`: the Potency entry in [1], in assay [2], in assay [4], in [5], in [13] and in [6] was “inactive” each time. The Potency result in assay [11], in [7], in assay [12] and in assay [8] was “inactive” each time.
Take `c1ccc(CCCN2CCN(CCOC(c3ccccc3)c3ccccc3)CC2)cc1`: the Potency in assay [1] is 23.5 µM (active); in assay [2] it was 16.6 µM (active); in [13], 16.6 µM (active); in [6], 20.9 µM (active); in [7], 20.9 µM (active); in assay [12] it was 26.4 µM (active). The Potency in assay [14] was 10.5 µM (active). The Potency result in [4], in [5], in assay [10] and in [8] was “inactive” throughout.
Consider `C[C@]12Cc3cn[nH]c3C[C@@H]1CC[C@@H]1[C@H]2CC[C@@]2(C)[C@H]1CC[C@]2(C)O`, for which the Potency entry in [4], in assay [5], in [10], in assay [11], in assay [7] and in assay [12] was “inactive” each time. In addition, in assay [14], the Potency entry is “inactive”. In [15], the Potency is 16.6 µM (active).
On to `CCCC[N+]1(C)[C@H]2CC(OC(=O)[C@H](CO)c3ccccc3)C[C@H]1[C@H]1O[C@H]12` (stereo partly drawn), for which the Potency entry in assay [1], in assay [2], in [4], in assay [5], in assay [10] and in [13] was “inactive” each time. The Potency result in assay [6], in assay [11], in assay [12], in assay [14] and in assay [8] was “inactive” in each case. Moreover, in assay [7], the Potency is 2.35 µM (active).
`Cc1c(C(=O)c2cccc3ccccc23)c2cccc3c2n1[C@H](CN1CCOCC1)CO3`: the Potency in [1] is 23.5 µM (active); in assay [2], 14.8 µM (active); in assay [16], 26.4 µM (active); in [5], 8.33 µM (active); in assay [10], 5.26 µM (active); in [13], 16.6 µM (active). For the same molecule, the Potency in assay [6] was 23.5 µM (active); in assay [7] it was 23.5 µM (active); in assay [12], 23.5 µM (active); in [14] it was 14.8 µM (active); in assay [15], 18.7 µM (active).
Turning to `C[C@@H]1CC[C@H]2[C@@H](C)C(=O)O[C@@H]3O[C@@]4(C)CC[C@H]1[C@]32OO4`, the Potency entry in assay [9], in assay [4], in assay [10] and in [8] was “inactive” in each case. Further, the Potency in assay [16] is 0.332 µM (active); in assay [5] it was 5.9 µM (active); in assay [6], 1.48 µM (active); in [7] it was 1.18 µM (active).
With `C[C@H]1CCCC=CC2C[C@H](O)C[C@@H]2[C@H](O)C=CC(=O)O1` (stereo partly drawn), the Potency entry in [1], in assay [2], in assay [16], in [17], in [13] and in assay [6] was “inactive” in each case. The Potency result in assay [7] and in assay [12] was “inactive” in each case. For the same molecule, the Potency in assay [8] is 0.001 µM (active).
Turning to `C[C@]12CC[C@H](O)CC1=CC[C@H]1[C@H]3CCC(=O)[C@@]3(C)CC[C@@H]12`, the Potency entry in [1], in [16], in assay [6] and in assay [8] was “inactive” throughout. The Potency in assay [3] is 18.7 µM (active); in assay [5] it was 16.6 µM (active); in [13], 14.8 µM (active); in assay [11], 0.418 µM (active).
In the case of `C#C[C@]1(O)C=C[C@@H]2[C@@H]3CCC4=CC(=O)CC[C@@H]4[C@H]3CC[C@@]21CC`, the Potency entry in [1], in assay [9], in assay [16], in assay [5], in assay [6] and in assay [12] was “inactive” each time.
On to `C[C@]12CC[C@@H]3[C@@H](CCC4=CC(=O)CC[C@@H]43)[C@@H]1CC[C@@H]2OC(=O)CCc1ccccc1`, for which the Potency entry in assay [1], in [3], in assay [5], in assay [10], in assay [6] and in [12] was “inactive” each time. The Potency entry in assay [14] is “inactive”.
For the molecule `CC(C)[C@H]1C(=O)N[C@H](CO)Cc2c[nH]c3cccc(c23)N1C`, the Potency result in assay [2], in assay [9], in [3], in assay [16], in assay [5] and in [10] was “inactive” each time. In addition, in assay [12], the Potency entry is “inactive”.
Turning to `C=CCON=C(C[C@H]1O[C@@H]2O[C@]3(C)CC[C@@H]4[C@H](C)CC[C@@H]([C@H]1C)[C@@]24OO3)[C@H]1O[C@@H]2O[C@]3(C)CC[C@H]4[C@H](C)CC[C@@H]([C@@H]1C)[C@@]24OO3`, the Potency was 0.372 µM (active) in assay [2]; 0.148 µM (active) in [9]; 0.118 µM (active) in [3]; 0.0209 µM (active) in assay [16]; 0.132 µM (active) in assay [4]; 0.148 µM (active) in assay [17]. Also, the Potency in [13] is 0.418 µM (active); in [6], 0.372 µM (active); in assay [7] it was 0.469 µM (active); in [12], 0.469 µM (active).
In the case of `CC(C)N[C@@H]1CCn2c(=O)[nH]c3cccc(c32)[C@@H]1O`, the Potency was 14.8 µM (active) in assay [2]; 14.8 µM (active) in assay [9]; 5.9 µM (active) in assay [3]; 11.8 µM (active) in assay [16]; 6.62 µM (active) in assay [4]; 5.26 µM (active) in assay [5]. Moreover, the Potency in assay [10] was 0.743 µM (active); in [17], 1.05 µM (active); in assay [13], 13.2 µM (active); in assay [6], 9.35 µM (active); in assay [12], 7.43 µM (active); in assay [8], 0.833 µM (active).
As to `O=C1CCC[C@@H]2[C@H]3CCCN4CCC[C@@H](CN12)[C@@H]34`, the Potency entry in assay [2], in assay [9], in assay [5], in [6], in [11] and in assay [7] was “inactive” in each case. Moreover, the Potency result in [12] and in assay [8] was “inactive” each time.
